Consider eight molecules from PubChem BioAssay (NCI).

Assay in all cases: NCI-60 one-dose screen, 48 h (100 = growth as untreated, 0 = no growth, -100 = all killed)
Common to all, as to conditions: 10 µM

The subject of test [1] is HCT-15 colon.
The subject of test [2] is HT29 colon.
Test [3] concerns SNB-75 CNS.
Test [4] concerns SNB-19 CNS.
For test [5], the system named is U251 CNS.
Test [6] relates to PC-3 prostate.
Test [7] concerns SK-MEL-5 melanoma.
The test system of test [8] is UACC-62 melanoma.
Test [9] relates to LOX IMVI melanoma.
For test [10], the system named is SK-MEL-28 melanoma.
Test [11] concerns SK-MEL-2 melanoma.
In test [12] the test system is EKVX NSCLC.
The subject of test [13] is SN12C renal.
Test [14] concerns UO-31 renal.
The test system of test [15] is TK-10 renal.
Test [16] relates to ACHN renal.
In test [17] the test system is CAKI-1 renal.
The test system of test [18] is A498 renal.
Test [19] concerns CCRF-CEM leukemia.

This is part of a sample that, as a whole, favours compounds with a hit. Of some 83,000 tested, about 20% had one in any assay.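 Percent growth is the endpoint: 0 to 100 indicates growth inhibition (40 means 60% inhibition), 0 means no net growth, and negative values indicate cell death.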 Values without a mark were called inactive. The source made the active and inactive calls. Rule for the calls: active = growth percent below 10; inactive = the rest.

Consider `O=C(c1ccc(-n2c(=O)[nH]c3ccccc3c2=O)cc1)N1CCOCC1`, for which the growth in test [1] was 99.2%; in [2] it was 114%; in test [3] it was 80.9%; in test [4] it was 95.5%; in test [5] it was 105%; in test [6], 103%. Moreover, the growth in [7] is 107%; in test [8] it was 92.9%; in test [9] it was 104%; in test [10] it was 108%; in [11], 102%; in [12] it was 101%. Also, the growth is 89.8% in test [13]; 82.5% in [14]; 97.2% in test [15]; 103% in test [16]; 89% in test [17]; 116% in test [18]. In test [19], the growth is 108%.
On to `CCC(C)S(=O)(=O)c1oc(-c2ccc(C)cc2)nc1S(=O)(=O)c1ccccc1` (configuration not stated), for which the growth in test [1] is -72.2% (active); in test [2] it was -71.5% (active); in [3], 3.57% (active); in test [4], 0.128% (active); in test [5], -95.9% (active); in test [6] it was -60.5% (active). The growth was -86.5% (active) in test [7]; -94.2% (active) in test [8]; -94% (active) in [9]; -99.8% (active) in test [10]; -94.9% (active) in [11]; -61% (active) in [12]. The growth in [13] is -85.6% (active); in [14], -100% (active); in [15], -99.5% (active); in test [16], -100% (active); in test [17] it was -100% (active); in test [18], 109%. For the same molecule, the growth in [19] is -46% (active).
On to `Cc1ccc(C(=O)NCCCNc2nc(Nc3ccc(N4CCN(C)CC4)cc3)nc3ccsc23)cc1`, for which the growth in [1] was 2.1% (active); in test [2], 8.64% (active); in test [3] it was 71.9%; in [4] it was 71.6%; in [5] it was 18.5%; in [6] it was 37.9%. Further, the growth was -15.2% (active) in test [7]; 24.1% in [8]; -22.6% (active) in test [9]; -70.3% (active) in test [10]; 81.8% in test [11]; 71.2% in [12]. The growth in [13] is 72.6%; in [14] it was 56.7%; in test [15] it was 87.2%; in test [16], 30.5%; in test [17], 54%; in [18], 137%. Besides, the growth in test [19] is 4.37% (active).
Regarding `CN1CCN(c2ccc(Nc3nc(NCCCNC(=O)c4ccc(F)cc4)c4sccc4n3)cc2)CC1`, the growth in test [1] is 2.85% (active); in [2] it was 11.2%; in test [3], 108%; in test [4], 86%; in test [5] it was 19.7%; in test [6], 50.9%. Also, the growth in test [7] was 60.8%; in test [8], 63.7%; in [9] it was 13.4%; in [10], -45.3% (active); in test [11], 106%; in test [12] it was 87.8%. The growth was 78.8% in [13]; 71.6% in test [14]; 119% in test [15]; 36.7% in [16]; 69.8% in [17]; 129% in [18]. Besides, the growth in test [19] was 18.8%.
As to `Cc1ccc(NC(=O)c2ccc(-n3c(=O)[nH]c4ccccc4c3=O)cc2)cc1`, the growth in test [1] was 88.7%; in [2], 104%; in [3], 50.5%; in test [4], 68.4%; in test [5] it was 91.9%; in [6], 96.1%. Moreover, the growth in test [7] is 90.9%; in test [8], 82.4%; in test [9], 85.1%; in test [10] it was 102%; in test [11], 97.8%; in test [12], 84.8%. Besides, the growth in test [13] is 69.4%; in test [14], -16.8% (active); in [15], 96.3%; in test [16], 68.3%; in test [17] it was 88.4%; in [18] it was 107%. Further, the growth in test [19] is 60.7%.
With `O=S(=O)(c1ccc(Cl)cc1)c1nc(-c2ccccc2)oc1S(=O)(=O)c1ccc(Cl)cc1`, the growth in test [1] was 47.4%; in test [2] it was 89.7%; in test [3], 76.5%; in [4], 94.9%; in test [5] it was 79.9%; in [6], 103%. Moreover, the growth is 91.9% in [7]; 90.4% in [8]; 19.7% in test [9]; 104% in [10]; 96.7% in test [11]; 92.1% in test [12]. Further, the growth in test [13] is 89.5%; in test [14], 64.4%; in test [15] it was 97.8%; in test [16], 91.9%; in test [17] it was 85.8%; in [18], 122%. The growth in [19] was -28.1% (active).
As for `O=C1CCC(N2Cc3c(C#CCCCNC(=O)c4ccc(NC(=O)[C@@H]5NC6(CCCCC6)[C@@]6(C(=O)Nc7cc(Cl)ccc76)[C@H]5c5cccc(Cl)c5F)cc4)cccc3C2=O)C(=O)N1` (some centres not stated), the growth in test [1] was 41.8%; in [2] it was 51.5%; in test [3] it was 56.1%; in test [4] it was 58.8%; in [5] it was 55.4%; in test [6], 51.8%. In addition, the growth in test [7] is 5.4% (active); in test [8], 17.3%; in test [9], 27.5%; in test [10] it was 62.2%; in test [11], 76.4%; in test [12], 51.6%. For the same molecule, the growth in test [13] was 74.3%; in test [14], 30.3%; in test [15], 79.8%; in test [16], 26.2%; in test [17], 36.1%; in test [18] it was 94.9%. Besides, the growth in test [19] is 47.9%.
For `C#CCNC(=O)[C@]12CCC(C)(C)C[C@H]1C1=CC[C@@H]3[C@@](C)(CCC#N)[C@H](C(=C)C)CC[C@@]3(C)[C@]1(C)CC2`, the growth in test [1] is 33.2%; in test [2], 48.9%; in test [3], 82.5%; in test [4] it was 64.3%; in test [5], 54.6%; in [6] it was 26.3%. Also, the growth in test [7] is 42.7%; in test [8] it was 52.1%; in test [9], -53.1% (active); in [10], 74.6%; in test [11], 57.2%; in test [12], 57.8%. Further, the growth in [13] is 68.7%; in test [14] it was 36.6%; in test [15], 71.5%; in test [16] it was 60.2%; in test [17], 40.3%; in test [18] it was 129%. Also, the growth in test [19] is 26.2%.
